In ChEMBL document CHEMBL1961873, “Compounds: GSK PKIS; Assays: Nanosyn kinase panel” (2012):

Assays:
[1] = biological target: CDK3/Cyclin E (Homo sapiens) (UniProt P24864+Q00526); conditions: at 1 µM;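 note: each figure is a mean percent inhibition of the CDK3/cyclin E complex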
[2] = biological target: Cyclin-dependent kinase 4 (Homo sapiens) (UniProt P11802); conditions: at 0.1 µM
[3] = biological target: Cyclin-dependent kinase 4 (Homo sapiens) (UniProt P11802); conditions: at 1 µM
[4] = biological target: Cyclin-dependent kinase 5 (Homo sapiens) (UniProt Q00535); conditions: at 0.1 µM
Cyclin-dependent kinase 5 (Homo sapiens), sequence (Q00535 whole entry, looked up): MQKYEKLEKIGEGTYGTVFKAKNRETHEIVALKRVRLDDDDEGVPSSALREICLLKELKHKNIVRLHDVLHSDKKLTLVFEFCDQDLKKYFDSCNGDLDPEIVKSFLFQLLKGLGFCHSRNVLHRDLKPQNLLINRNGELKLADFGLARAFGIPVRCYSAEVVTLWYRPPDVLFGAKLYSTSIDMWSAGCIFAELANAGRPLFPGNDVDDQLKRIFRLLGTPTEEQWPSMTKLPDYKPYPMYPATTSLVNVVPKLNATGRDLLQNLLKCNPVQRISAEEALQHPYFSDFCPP

[5] = biological target: Cyclin-dependent kinase 5 (Homo sapiens) (UniProt Q00535); conditions: at 1 µM
[6] = biological target: Cyclin-dependent kinase 6 (Homo sapiens) (UniProt Q00534); conditions: at 0.1 µM
Cyclin-dependent kinase 6 (Homo sapiens), sequence (Q00534 whole entry): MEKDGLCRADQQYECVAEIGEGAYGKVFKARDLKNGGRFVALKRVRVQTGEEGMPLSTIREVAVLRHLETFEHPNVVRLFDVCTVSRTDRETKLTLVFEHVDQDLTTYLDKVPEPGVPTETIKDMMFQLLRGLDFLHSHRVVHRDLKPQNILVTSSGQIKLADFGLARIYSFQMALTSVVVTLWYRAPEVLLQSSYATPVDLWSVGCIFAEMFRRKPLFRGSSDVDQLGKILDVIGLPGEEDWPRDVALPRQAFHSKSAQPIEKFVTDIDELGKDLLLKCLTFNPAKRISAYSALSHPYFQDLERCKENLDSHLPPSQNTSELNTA

[7] = biological target: Cyclin-dependent kinase 6 (Homo sapiens) (UniProt Q00534); conditions: at 1 µM
[8] = biological target: Dual specificity protein kinase CLK2 (Homo sapiens) (UniProt P49760); conditions: at 0.1 µM
Dual specificity protein kinase CLK2 (Homo sapiens), sequence (P49760 whole entry, looked up): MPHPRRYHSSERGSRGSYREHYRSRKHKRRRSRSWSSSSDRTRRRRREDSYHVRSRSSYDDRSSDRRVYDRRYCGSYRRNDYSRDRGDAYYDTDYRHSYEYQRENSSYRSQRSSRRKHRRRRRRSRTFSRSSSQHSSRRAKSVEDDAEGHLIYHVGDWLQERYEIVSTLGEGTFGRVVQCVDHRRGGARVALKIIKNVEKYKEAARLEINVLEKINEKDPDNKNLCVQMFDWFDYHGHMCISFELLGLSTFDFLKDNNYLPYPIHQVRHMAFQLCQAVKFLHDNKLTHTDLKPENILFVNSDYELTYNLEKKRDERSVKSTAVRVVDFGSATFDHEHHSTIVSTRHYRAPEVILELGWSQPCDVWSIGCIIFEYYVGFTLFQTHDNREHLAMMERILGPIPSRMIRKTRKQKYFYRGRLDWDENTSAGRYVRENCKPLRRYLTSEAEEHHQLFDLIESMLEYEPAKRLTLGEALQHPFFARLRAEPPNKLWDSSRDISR

[9] = biological target: Dual specificity protein kinase CLK2 (Homo sapiens) (UniProt P49760); conditions: at 1 µM
[10] = biological target: Dual specificity protein kinase CLK3 (Homo sapiens) (UniProt P49761); conditions: at 0.1 µM
Dual specificity protein kinase CLK3 (Homo sapiens), sequence (P49761 whole entry, looked up): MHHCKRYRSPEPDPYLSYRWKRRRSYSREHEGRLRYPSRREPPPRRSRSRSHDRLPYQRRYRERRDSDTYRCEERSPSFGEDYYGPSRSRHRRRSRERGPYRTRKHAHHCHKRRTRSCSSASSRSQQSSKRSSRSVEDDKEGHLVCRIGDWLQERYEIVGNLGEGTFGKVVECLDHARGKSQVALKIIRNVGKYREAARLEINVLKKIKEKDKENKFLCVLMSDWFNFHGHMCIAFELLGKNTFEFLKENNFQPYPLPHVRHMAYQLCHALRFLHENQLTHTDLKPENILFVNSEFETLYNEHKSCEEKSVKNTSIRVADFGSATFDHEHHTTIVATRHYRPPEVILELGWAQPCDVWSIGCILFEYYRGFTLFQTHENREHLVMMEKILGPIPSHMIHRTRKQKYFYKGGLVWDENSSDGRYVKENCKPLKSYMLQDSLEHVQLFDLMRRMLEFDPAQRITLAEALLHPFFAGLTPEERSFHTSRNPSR

[11] = biological target: Dual specificity protein kinase CLK3 (Homo sapiens) (UniProt P49761); conditions: at 1 µM
[12] = biological target: Dual specificity tyrosine-phosphorylation-regulated kinase 1A (Homo sapiens) (UniProt Q13627); conditions: at 0.1 µM
[13] = biological target: Dual specificity tyrosine-phosphorylation-regulated kinase 1A (Homo sapiens) (UniProt Q13627); conditions: at 1 µM
[14] = biological target: Dual specificity tyrosine-phosphorylation-regulated kinase 1B (Homo sapiens) (UniProt Q9Y463); conditions: at 0.1 µM
Dual specificity tyrosine-phosphorylation-regulated kinase 1B (Homo sapiens), sequence (Q9Y463 whole entry, looked up): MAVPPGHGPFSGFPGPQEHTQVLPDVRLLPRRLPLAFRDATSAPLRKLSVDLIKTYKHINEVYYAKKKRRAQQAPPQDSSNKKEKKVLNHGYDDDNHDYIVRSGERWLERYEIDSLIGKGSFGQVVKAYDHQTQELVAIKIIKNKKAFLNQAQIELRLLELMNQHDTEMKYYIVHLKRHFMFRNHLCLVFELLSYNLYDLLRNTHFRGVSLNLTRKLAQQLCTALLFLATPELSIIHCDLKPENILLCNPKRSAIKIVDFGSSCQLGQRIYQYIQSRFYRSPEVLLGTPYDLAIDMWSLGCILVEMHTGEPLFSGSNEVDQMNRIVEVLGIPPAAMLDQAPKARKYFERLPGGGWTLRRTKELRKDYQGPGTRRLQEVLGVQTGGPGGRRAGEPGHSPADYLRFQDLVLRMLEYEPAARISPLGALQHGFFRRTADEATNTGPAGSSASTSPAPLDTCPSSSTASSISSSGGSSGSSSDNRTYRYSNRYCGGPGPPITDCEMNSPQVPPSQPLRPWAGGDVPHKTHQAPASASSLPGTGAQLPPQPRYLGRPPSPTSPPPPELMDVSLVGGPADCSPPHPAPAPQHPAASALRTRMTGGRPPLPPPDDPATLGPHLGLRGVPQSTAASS

[15] = biological target: Dual specificity tyrosine-phosphorylation-regulated kinase 1B (Homo sapiens) (UniProt Q9Y463); conditions: at 1 µM
[16] = biological target: T1, Dual specificity tyrosine-phosphorylation-regulated kinase 2 (Homo sapiens) (UniProt Q92630); conditions: at 0.1 µM
T1 sequence (whole entry): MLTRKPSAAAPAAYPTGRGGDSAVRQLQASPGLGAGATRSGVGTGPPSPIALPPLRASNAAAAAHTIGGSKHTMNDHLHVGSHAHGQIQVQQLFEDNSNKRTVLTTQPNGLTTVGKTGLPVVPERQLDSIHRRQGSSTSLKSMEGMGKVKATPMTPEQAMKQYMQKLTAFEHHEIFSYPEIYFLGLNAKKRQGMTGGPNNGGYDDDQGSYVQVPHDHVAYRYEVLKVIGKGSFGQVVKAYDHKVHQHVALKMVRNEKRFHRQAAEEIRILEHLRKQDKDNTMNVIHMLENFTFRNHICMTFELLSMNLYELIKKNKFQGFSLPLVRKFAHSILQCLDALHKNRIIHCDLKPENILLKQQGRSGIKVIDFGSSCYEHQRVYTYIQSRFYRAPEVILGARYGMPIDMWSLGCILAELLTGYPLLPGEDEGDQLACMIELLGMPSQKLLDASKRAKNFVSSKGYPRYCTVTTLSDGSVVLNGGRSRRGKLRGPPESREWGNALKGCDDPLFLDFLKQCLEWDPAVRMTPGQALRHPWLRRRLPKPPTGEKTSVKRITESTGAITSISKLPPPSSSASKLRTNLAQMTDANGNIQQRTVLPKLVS

[17] = biological target: T1, Dual specificity tyrosine-phosphorylation-regulated kinase 2 (Homo sapiens); conditions: at 1 µM
[18] = biological target: Glycogen synthase kinase-3 alpha (Homo sapiens) (UniProt P49840); conditions: at 0.1 µM
Glycogen synthase kinase-3 alpha (Homo sapiens), sequence (P49840 2-483 limits assumed): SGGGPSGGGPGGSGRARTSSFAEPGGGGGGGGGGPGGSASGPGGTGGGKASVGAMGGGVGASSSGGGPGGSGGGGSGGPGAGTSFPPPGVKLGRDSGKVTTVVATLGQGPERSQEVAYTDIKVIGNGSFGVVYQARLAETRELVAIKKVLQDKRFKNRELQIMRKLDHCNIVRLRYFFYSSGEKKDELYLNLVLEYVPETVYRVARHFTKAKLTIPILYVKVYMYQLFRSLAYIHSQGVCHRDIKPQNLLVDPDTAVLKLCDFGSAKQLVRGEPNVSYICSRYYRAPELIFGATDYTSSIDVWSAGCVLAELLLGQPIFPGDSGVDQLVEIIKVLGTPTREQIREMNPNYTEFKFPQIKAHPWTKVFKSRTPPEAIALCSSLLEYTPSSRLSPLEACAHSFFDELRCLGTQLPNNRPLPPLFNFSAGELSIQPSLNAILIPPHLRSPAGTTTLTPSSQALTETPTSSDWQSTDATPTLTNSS

[19] = biological target: Glycogen synthase kinase-3 alpha (Homo sapiens) (UniProt P49840); conditions: at 1 µM
[20] = biological target: Glycogen synthase kinase-3 beta (Homo sapiens) (UniProt P49841); conditions: at 0.1 µM;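 note: values are mean percent inhibition of GSK3B activity, from the GSK Published Kinase Inhibitor Set (PKIS) screening dataset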
Glycogen synthase kinase-3 beta (Homo sapiens), sequence (P49841 whole entry, looked up): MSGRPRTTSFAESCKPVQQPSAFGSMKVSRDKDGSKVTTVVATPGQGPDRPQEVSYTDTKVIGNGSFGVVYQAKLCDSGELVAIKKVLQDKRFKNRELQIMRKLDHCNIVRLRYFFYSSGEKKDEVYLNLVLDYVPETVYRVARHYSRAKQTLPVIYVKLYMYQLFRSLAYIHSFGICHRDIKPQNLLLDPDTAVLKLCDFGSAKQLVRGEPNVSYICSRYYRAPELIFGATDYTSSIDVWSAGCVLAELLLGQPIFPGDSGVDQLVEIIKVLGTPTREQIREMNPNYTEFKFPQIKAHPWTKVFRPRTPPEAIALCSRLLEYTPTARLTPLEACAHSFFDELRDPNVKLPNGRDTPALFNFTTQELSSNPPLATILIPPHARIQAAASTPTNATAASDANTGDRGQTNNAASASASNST

CDK3/Cyclin E (Homo sapiens), sequence (P24864 whole entry, looked up): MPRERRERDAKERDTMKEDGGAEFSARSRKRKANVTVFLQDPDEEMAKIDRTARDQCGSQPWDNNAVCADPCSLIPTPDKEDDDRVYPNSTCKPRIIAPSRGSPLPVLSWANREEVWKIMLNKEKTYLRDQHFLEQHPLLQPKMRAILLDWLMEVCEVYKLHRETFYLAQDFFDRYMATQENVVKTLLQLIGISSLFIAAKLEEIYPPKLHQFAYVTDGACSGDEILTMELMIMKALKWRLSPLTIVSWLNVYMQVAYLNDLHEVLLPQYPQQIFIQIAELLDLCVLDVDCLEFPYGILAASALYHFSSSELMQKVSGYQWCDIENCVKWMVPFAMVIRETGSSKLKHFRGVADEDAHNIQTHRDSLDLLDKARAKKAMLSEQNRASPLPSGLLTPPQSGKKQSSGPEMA
CDK3/Cyclin E (Homo sapiens), sequence (Q00526 whole entry, looked up): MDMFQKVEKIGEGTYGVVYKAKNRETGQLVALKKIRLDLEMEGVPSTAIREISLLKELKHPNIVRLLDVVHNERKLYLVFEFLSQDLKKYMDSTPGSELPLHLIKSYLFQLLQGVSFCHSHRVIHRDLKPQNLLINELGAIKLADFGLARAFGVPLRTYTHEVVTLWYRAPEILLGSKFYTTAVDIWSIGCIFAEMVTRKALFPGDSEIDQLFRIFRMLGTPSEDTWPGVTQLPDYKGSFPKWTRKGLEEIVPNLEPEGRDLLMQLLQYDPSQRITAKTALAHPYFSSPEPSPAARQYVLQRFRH
Cyclin-dependent kinase 4 (Homo sapiens), sequence (P11802 whole entry): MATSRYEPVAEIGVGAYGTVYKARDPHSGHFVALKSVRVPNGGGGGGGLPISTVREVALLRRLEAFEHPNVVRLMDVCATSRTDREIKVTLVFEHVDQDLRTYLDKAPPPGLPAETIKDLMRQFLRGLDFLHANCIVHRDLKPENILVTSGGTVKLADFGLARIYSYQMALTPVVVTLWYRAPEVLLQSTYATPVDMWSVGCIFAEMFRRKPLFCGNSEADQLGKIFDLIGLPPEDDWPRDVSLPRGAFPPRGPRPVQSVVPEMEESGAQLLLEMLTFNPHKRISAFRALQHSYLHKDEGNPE

SMILES | inhibition [1] [%] | inhibition [2] [%] | inhibition [3] [%] | inhibition [4] [%] | inhibition [5] [%] | inhibition [6] [%] | inhibition [7] [%] | inhibition [8] [%] | inhibition [9] [%] | inhibition [10] [%] | inhibition [11] [%] | inhibition [12] [%] | inhibition [13] [%] | inhibition [14] [%] | inhibition [15] [%] | inhibition [16] [%] | inhibition [17] [%] | inhibition [18] [%] | inhibition [19] [%] | inhibition [20] [%]
CCc1cccc(NC(=O)Nc2ccc(Oc3ccc4nc(NC(=O)OC)[nH]c4c3)cc2)c1 | -1.16 | 0.97 | 1.5 | -0.16 | -0.09 | 7.42 | 1.51 | 0.09 | 1.38 | 0.3 | 0.82 | 0.05 | 1.26 | 0.7 | 1.1 | 0.73 | 1.13 | 1.53 | 4.83 | 1.88
COc1cc(C)c(NC(=O)CN(C)C)cc1Nc1nc(Nc2cccc(F)c2C(N)=O)c2cc[nH]c2n1 | 0.15 | 0.8 | 1.16 | -0.59 | -1.89 | -0.3 | 3.87 | 45.4 | 88.8 | 1.76 | 13.2 | 1.71 | 20 | 1.59 | 14.8 | 2.4 | 5.3 | -0.24 | 1.07 | -1.22
COc1cc2ncn(-c3cc(OCc4ccccc4C(F)(F)F)c(C(N)=O)s3)c2cc1OC | -0.14 | -1.16 | 1.16 | -3.58 | -1.09 | -3.21 | -1.7 | 1.94 | 6.82 | -2.62 | -2.17 | -1.02 | 2.2 | -4.5 | -2.84 | 1.73 | 3.25 | 0.16 | 4.9 | -0.65
CCn1c(-c2nonc2N)nc2c(N3CCCC3)nccc21 | -0.6 | 15.6 | 4.7 | 1.73 | 4.5 | -2.76 | 2.52 | -0.76 | -0.67 | 1 | 1.31 | 3.13 | 8.89 | 2.51 | 6.95 | -1.18 | -1.63 | 1.82 | 4.77 | 2
CC1=C(C(=O)Nc2ccc3[nH]ncc3c2)C(c2ccc(Cl)c(Cl)c2)CC(=O)N1 (centres undefined) | 0.2 | 0.92 | -0.63 | -0.73 | -0.62 | 2.47 | 0.05 | 0.09 | 4.18 | 0.34 | 2.49 | -0.12 | 3.73 | 0.77 | 3.21 | 1.35 | 2.88 | 0.15 | 4.5 | -0.24
Nc1ncnc2occ(-c3ccc(NC(=O)Nc4cccc(C(F)(F)F)c4)cc3)c12 | 16.6 | 3.45 | 6.6 | 0.37 | 4.7 | 1.3 | 2.21 | 0.14 | 2.59 | 1.01 | – | 3.42 | 6.79 | -0.28 | 1.94 | 3.2 | 2.85 | 3.15 | 9.54 | 2.89
NS(=O)(=O)c1ccc(N/N=C2\C(=O)Nc3ccc(C(=O)NCCc4c[nH]cn4)cc32)cc1 | 81.3 | 14.4 | 56.4 | 48.3 | 84.4 | 14.9 | 55.9 | 46.5 | 91.9 | 4.48 | 24.2 | 6.64 | 30.6 | 5.35 | 31.5 | 6.85 | 33.4 | 50.7 | 86.8 | 51
